The source of these data is PubChem BioAssay AID1628 (Sanford-Burnham Center for Chemical Genomics, 2009).

The whole screen tested about 190,000 compounds, of which about 930 (0.49%) were called active.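 How the source made its calls: active means z-score of insulin promoter reporter brightness in nuclei below -3 at 5 µM, with at least 500 cells counted; inconclusive means wells with under 500 cells, flagged as toxic or sparse; inactive means the rest.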 The list shows a part of the results. Results with a measured potency or affinity are listed apart.

This experiment can be described thus: insulin promoter down-regulators in MIN6 cells, imaging, high-content screening, mouse beta cells (AID 1628). Particulars: MIN6 insulin promoter GFP reporter, at 5 µM, stronger effect = lower value.
`Cc1ccc([N+](=O)[O-])cc1NC(=O)c1cccs1`: the z-score was 3.18 (inactive). The same measure for `CCN(CC)CCn1c(=S)[nH]c2ccc(Cl)cc2c1=O`: 3.97 (inactive); for `Cc1ccc(C(=O)Nc2ccccc2C(=O)NCc2ccco2)cc1S(=O)(=O)N1CCCCC1`: -3.27 (active); for `O=Cc1sc(Nc2ccccc2)nc1Cl`: 3.66 (inactive).

For the molecule `CCCCN(C)C1=CC2=CC(=C(C#N)C#N)CCC2CC1` (stereo not given), the z-score was 16 (inactive). The same measure for `O=C1c2ccccc2-n2c1nc1ccccc1c2=O`: -2.2 (inactive); for `CCOC(=O)N1CCN(S(=O)(=O)c2ccc3c(c2)oc(=O)n3C)CC1`: 3.1 (inactive).

Turning to `O=C(NC(Nc1nc2ccc([N+](=O)[O-])cc2s1)(C(F)(F)F)C(F)(F)F)c1cccnc1`, the z-score was -3.96 (active). Take `Cn1cc(/C=C2\SC(=S)N(NC(=O)c3ccccc3)C2=O)c2ccccc21`: the z-score was 6.71 (inactive). The result for `CCN1CCc2c(sc(NC(=O)Nc3ccc(Cl)c(Cl)c3)c2C(N)=O)C1` reads 16 (inactive). The same measure for `Cc1nnc(SCC(=O)c2cc(C)n(-c3ccc4c(c3)OCO4)c2C)s1`: -4.16 (active); for `COC(=O)c1ccccc1NC(=S)N1CCC(N2CCCCC2)CC1`: 1.65 (inactive); for `CN(C)Cc1nc2ccccc2c(=O)n1Cc1nc(C(C)(C)C)cs1`: -4 (active). For `CN(C)c1ccc(/C=C2\SC(=S)N(Nc3ncc(C(F)(F)F)cc3Cl)C2=O)cc1`, the z-score was 4.86 (inactive). The same measure for `Cc1cccc(N=CC=C2OC(C)(C)C(C)(C)O2)c1`: -4.14 (active); for `CC(Cc1cccs1)NC(=O)Nc1ccccc1` (stereo not given): -4.74 (active). The same measure for `CCN(C(=O)COC(=O)c1cccnc1Nc1cccc(C(F)(F)F)c1)C1CCS(=O)(=O)C1` (stereo not given): -4.37 (active); for `CCN(CC)c1ccc2cc(-c3nnc(-c4ccccc4)o3)c(=O)oc2c1`: 15.1 (inactive). The result for `Nc1ccc2c(c1)Cc1cc([N+](=O)[O-])ccc1-2` reads 7.76 (inactive); that for `Fc1ccc(C2NCCn3cccc32)cc1` (stereo not given), 3.94 (inactive); that for `Cc1ccc(NS(=O)(=O)c2cc([N+](=O)[O-])ccc2N/N=C/c2sc(N3CCOCC3)nc2-c2ccccc2)c(C)c1`, 11 (inactive).

On to `CCOc1ccccc1C(=O)NCC(=O)O`, for which the z-score is 0.62 (inactive). As to `COC(=O)c1sc(NC(=O)c2ccco2)nc1C`, the z-score was 1.53 (inactive).

Consider `CC1CN(c2oc(COc3ccc(Cl)cc3Cl)nc2C#N)CC(C)O1` (stereo not given), for which the z-score was -3.34 (active). The result for `CCOC(=O)Cn1c(=N)n(CCOc2cccc(C)c2)c2ccccc21` reads -4.7 (active); that for `Cc1ccn2c(-c3csc(NCc4ccco4)n3)c(C)nc2c1`, -6.24 (active). The same measure for `C=CCNC(=S)NNC(=O)c1ccc(OCCCC)cc1`: 0.58 (inactive).

`Cc1ccc(-n2c3c(c(=O)[nH]c2=O)C(C(F)(F)F)(C(F)(F)F)NC(=O)N3)cc1`: the z-score was 3.01 (inactive).

On to `CC(=O)Nc1ccc2nc(NC(=O)COc3ccccc3C)sc2c1`, for which the z-score is 2.47 (inactive). In the case of `O=C(CCl)N(c1ccccc1)C1CCCCC1`, the z-score was -5.83 (active).

Turning to `CCCCCCc1cc2cc(-c3nnc(-c4ccccc4O)o3)c(=O)oc2cc1O`, the z-score was 7.49 (inactive). The same measure for `Cc1ccc(-c2nnc(N3CCN(C(=O)c4ccco4)CC3)c3ccccc23)cc1`: -4.39 (active); for `CCCCN(C)C(=S)Nc1ccsc1C(=O)OC`: 2.3 (inactive); for `COCc1c(C(=O)OCC(=O)c2c(N)n(CC(C)C)c(=O)n(C)c2=O)oc2ccccc12`: -4.37 (active).

On to `O=C(NCCN1CCCC1)C1(S(=O)(=O)c2ccc(Cl)cc2)CC1`, for which the z-score was 3.06 (inactive). The result for `C=C(C)c1cccc(C(C)(C)NC(=O)NCC2COCCO2)c1` (stereo not given) reads 0.86 (inactive); that for `N#CC(C#N)=C1C=C2C=C(N3CCCCC3)CCC2CC1` (stereo not given), 18.2 (inactive); that for `O=C1/C(=C/c2ccc(N3CCCC3)cc2)NC(=S)N1C1CC1`, 12.6 (inactive). The result for `CCCC1CC(=O)OC1(C)C(=O)CSc1n[nH]c(-c2ccccc2)n1` (stereo not given) reads -5.89 (active); that for `Nc1c(C(=O)O)sc2nc(-c3ccccc3)cc(-c3ccccc3)c12`, 4.64 (inactive). The result for `Cc1cc(C)cc(N=Cc2[nH]c3ccc(Br)c(Cl)c3c2O)c1` reads 13.9 (inactive). As to `COC(=O)c1sc2ccccc2c1-n1cccc1C(=O)C(=O)Nc1ccc(F)cc1`, the z-score was 5.4 (inactive).

`Cc1ccc(NS(=O)(=O)c2cc(C(=O)O)ccc2Cl)c(C)c1`: the z-score is 1.63 (inactive).

As for `Nc1c(C(=O)NC2CCCC2)sc2nc(-c3cccs3)ccc12`, the z-score was 3.89 (inactive). Turning to `CCOC(=O)/C(C#N)=C/C=C1\C=Cc2ccccc2N1CC`, the z-score is 4.84 (inactive). The same measure for `CC(C)N=c1scc(-c2ccco2)n1/N=C/c1ccc(O)c(O)c1`: -5.1 (active); for `O=C1N/C(=N/Nc2ccccc2)S/C1=C\c1ccccc1`: 3.19 (inactive); for `COc1ccc(-c2nnc(SCC(=O)N(Cc3ccccc3)C(C)(C)C)o2)cc1OC`: -5.96 (active). The same measure for `N#C/C(=C\c1ccc(-c2ccc(C(=O)O)cc2)o1)c1nc2ccccc2[nH]1`: 6.2 (inactive); for `Cc1ccc2c(c1)C(c1ccccc1)N(C(=O)c1cc3ccccc3oc1=O)CC(=O)N2` (stereo not given): -4.42 (active); for `CN1CC=C2C(C#N)=C(N)C(C#N)(C#N)[C@H](c3ccoc3)[C@H]2C1`: 12.4 (inactive). As to `Cc1oc(C)c2c(=O)ccc3c(c12)OC(N)=C(C#N)C3c1ccccc1Cl` (stereo not given), the z-score was 6.29 (inactive). On to `Cc1ccc(OCCn2nc3ccccc3n2)c(C)c1`, for which the z-score was -6.61 (active). The same measure for `COc1cccc(/C=N/NC(=O)c2ccc(N(C)S(=O)(=O)c3ccccc3)cc2)c1OC`: 3.8 (inactive); for `Cc1cc(SCCOc2ccccc2)nc(N)n1`: 3.13 (inactive); for `Oc1ccc(/C=N/Nc2ccnc3cc(Cl)ccc23)c(O)c1`: 5.11 (inactive). In the case of `N#Cc1c(NC(=S)NC(=O)c2ccccc2)sc2c1CCN(CCc1ccccc1)C2`, the z-score was 5.28 (inactive). As to `CCCCCc1cc(=O)oc2c(C(CCN3CCCC(C)C3)c3ccc(OC)cc3)c(OC)cc(OC)c12` (stereo not given), the z-score was -3.09 (active). The same measure for `O=C(NCc1cccs1)c1ccc(N2CCCCC2)nc1`: 3.41 (inactive).

On to `Cc1cc(C2C(C#N)=C(N)Oc3n[nH]c(C)c32)c(C)s1` (stereo not given), for which the z-score is 3.37 (inactive). As to `C=CCN1C(=O)/C(=C\c2ccc(OC(=O)c3ccco3)c(OC)c2)SC1=S`, the z-score is 1.03 (inactive). Regarding `C=CCNC(=O)C1CC2Cn3c(nc4cc5ccccc5cc43)C2N1C` (stereo not given), the z-score is 4.44 (inactive). The same measure for `CCOc1cc2[nH]c(=S)n(CCCN(CC)CC)c(=O)c2cc1OCC`: 0.51 (inactive). The result for `CN(CCC#N)C(=O)COC(=O)c1ccc(Cl)c(S(N)(=O)=O)c1` reads -5.92 (active); that for `CN1CCS/C1=C/C=C1/SC(=S)N(Cc2ccccc2)C1=O`, 12.1 (inactive). The same measure for `Cc1cc(-c2ccccc2)cc(-c2ccccc2)[n+]1C`: -5.05 (active); for `CCC(=O)Nc1ccc(C(=O)OCC(=O)c2ccc(C)c([N+](=O)[O-])c2)cc1`: 3.37 (inactive); for `Cc1sc2ncnc(N3CCCCC3C)c2c1C` (stereo not given): -4.4 (active). `COc1ccc(CN(CC2CCC(C(=O)O)CC2)C(=S)Nc2cccc(C)c2)cc1` (stereo not given): the z-score was 3.65 (inactive).

With `CC1CCN(S(=O)(=O)c2ccc3c(c2)c(=O)c(C(=O)N2CCCCC2)cn3C)CC1`, the z-score is 4.9 (inactive). The result for `C/C(=N\NC(=O)c1cccc(N/N=C(\C)c2cc(O)ccc2O)c1)c1cc(O)ccc1O` reads -4.19 (active). The result for `Cc1ccc(C2C3CN(C(C)C)CC=C3C(C#N)=C(N)C2(C#N)C#N)cc1` (stereo not given) reads 10.3 (inactive); that for `COC(=O)c1cc(-c2c(C)oc3cc(O)ccc3c2=O)c(C)o1`, 0.55 (inactive); that for `CCCOc1ccc(Cn2cnc3ccccc32)cc1`, -5.58 (active).

As for `CCOc1ccc(C2C(C(=O)O)c3ccccc3C(=O)N2CCN2CCOCC2)cc1` (stereo not given), the z-score was 4.94 (inactive). On to `Cc1ccc(C)c(NC(=O)C(C)CC2COCCO2)c1` (stereo not given), for which the z-score was 3.45 (inactive). With `CC(/C=C/c1ccco1)=N\NC(=O)C(O)c1ccccc1` (stereo not given), the z-score is -4.52 (active). On to `Cc1ccc(/C=N/NC(=O)NC2CCCCC2)o1`, for which the z-score is -4.13 (active). The result for `CC(C)(C)C1CCc2c(sc(N)c2C(N)=O)C1` (stereo not given) reads -5.29 (active); that for `Fc1ccc(NC(=S)NNc2ncc(C(F)(F)F)cc2Cl)c(F)c1`, -3.64 (active). The result for `c1ccc(CNc2cnccn2)cc1` reads 1.28 (inactive); that for `O=C(NCc1cccnc1)c1cnn2ccccc12`, -7.96 (active).

Take `COC(=O)c1ccc(COc2ccc3c(C)c(C)c(=O)oc3c2)o1`: the z-score is 3.49 (inactive). For the molecule `N=c1oc2c3c4c(cc2cc1C(=O)Nc1ccccc1)CCCN4CCC3`, the z-score is 18 (inactive).

As to `Nc1c(C(=O)N/N=C/c2cccnc2)oc2nc(-c3ccccc3)cc(-c3ccco3)c12`, the z-score was 4.08 (inactive). Regarding `CCCS(=O)(=O)N1CCC(C(=O)N2CCOCC2)CC1`, the z-score is 4.02 (inactive). On to `COC(=O)CSc1nc2ccccn2c(=O)c1C=O`, for which the z-score is 4.58 (inactive). The same measure for `O=C(Nc1ccc(S(=O)(=O)N2CCCCC2)cc1)c1ccncc1`: -3.68 (active). The same measure for `COc1cc(-c2noc(C3CCCN(S(=O)(=O)c4cccc(Cl)c4)C3)n2)cc(OC)c1OC` (stereo not given): -3.23 (active). The same measure for `CSc1nc(-c2ccco2)nn1C(=O)c1ccco1`: -6.58 (active).

On to `Cc1ccc(C(C#N)c2ccc(C(=O)c3ccc(F)cc3)cc2)cc1` (stereo not given), for which the z-score is -4.77 (active). The result for `CCc1ccc(CN(C)C(=O)CCc2nnc(-c3ccc(-c4ccccc4)cc3)o2)nc1` reads -3.31 (active); that for `COc1ccc(Cl)cc1NC(=O)C1(c2cccs2)CCOCC1`, 3.78 (inactive). For `COc1ccc(CN=Cc2[nH]c3ccc(Br)c(Cl)c3c2O)cc1`, the z-score was 8.49 (inactive).

Take `CN1CCN(C2=CC3=CC(=C(C#N)C#N)CCC3CC2)CC1` (stereo not given): the z-score was 10.9 (inactive). With `COC(=O)c1cnn2c(C(F)(F)F)cc(-c3ccc(F)cc3)nc12`, the z-score is 4.23 (inactive).

In the case of `CCOC(=O)c1ccc(NC(=O)C2CC2)cc1`, the z-score is -4.4 (active). Take `COC(=O)c1cc(NC(=O)c2cccc(Cl)c2)c(=O)oc1/C=C/Nc1cc(C)cc(C)c1`: the z-score is 14.9 (inactive). The same measure for `CC[n+]1c(/C=C/C=C/N(C(C)=O)c2ccccc2)sc2cc(OC)ccc21`: 17.2 (inactive); for `Cc1cccc(Cn2c(NCCO)nc3c2c(=O)n(C)c(=O)n3C)c1`: -9.37 (active).
